From PubChem BioAssay (NCATS)
Inconclusive results are not listed. Calls of active or inactive are those of the source. Calls come from the whole dose curve; as a rule, active = well fitted curve in the direction sought with a large enough effect; inconclusive = small, poorly fitted or top-dose-only effect, or another doubt; inactive = no such curve, though single readings can be large; an effect the other way counts as inactive or inconclusive.

Legend:
[1] = molecular target: Glutaminase kidney isoform, mitochondrial (Homo sapiens) (UniProt O94925); experiment: qHTS for Inhibitors of Glutaminase (GLS): LOPAC Validation (AID 624146); note: nearly all actives have a fitted effect of over 60% in size; note: potency is the fitted concentration of half-maximal effect
Glutaminase kidney isoform, mitochondrial (Homo sapiens), sequence (O94925 whole entry, looked up, canonical isoform): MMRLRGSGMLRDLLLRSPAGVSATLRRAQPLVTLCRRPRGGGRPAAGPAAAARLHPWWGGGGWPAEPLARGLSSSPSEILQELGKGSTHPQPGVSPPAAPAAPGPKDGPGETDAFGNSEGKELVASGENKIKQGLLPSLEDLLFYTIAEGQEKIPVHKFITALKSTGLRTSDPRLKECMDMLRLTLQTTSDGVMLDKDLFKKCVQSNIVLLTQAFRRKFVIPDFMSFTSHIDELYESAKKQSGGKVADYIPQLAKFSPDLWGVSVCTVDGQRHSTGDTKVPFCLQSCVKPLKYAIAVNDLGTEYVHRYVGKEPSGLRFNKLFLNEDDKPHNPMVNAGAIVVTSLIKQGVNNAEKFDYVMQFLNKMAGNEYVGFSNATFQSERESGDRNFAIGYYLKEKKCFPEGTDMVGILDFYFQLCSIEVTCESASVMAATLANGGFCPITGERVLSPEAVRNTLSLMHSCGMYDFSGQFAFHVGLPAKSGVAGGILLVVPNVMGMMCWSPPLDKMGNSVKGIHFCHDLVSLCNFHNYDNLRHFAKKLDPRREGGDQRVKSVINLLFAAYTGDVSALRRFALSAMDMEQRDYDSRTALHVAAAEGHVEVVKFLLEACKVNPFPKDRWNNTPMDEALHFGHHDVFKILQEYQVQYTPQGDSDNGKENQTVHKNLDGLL
Outline: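 Enzyme dispensed in phosphate buffer (45 mM, pH 8.2, 0.02% Tween-20), compounds pinned in, then 1 mM L-glutamine solution and the glutamate oxidase–HRP–Amplex Red mix added; fluorescence read immediately and again after 30 min at room temperature.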

[2] = qHTS of Trypanosoma Brucei Inhibitors: LOPAC Validation (AID 624147)
Outline: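 Enzyme and substrate buffer are dispensed first and compound is pin-transferred. ADP at 130 uM final then starts the reaction, which runs 45 min at room temperature. Detection reagent is added for 10 min before luminescence is imaged.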

[3] = molecular target: Glucagon-like peptide 1 receptor (Homo sapiens) (UniProt P43220); experiment: qHTS of GLP-1 Receptor Agonists: LOPAC Validation (AID 624148);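 note: luminescence from a luciferase reporter switched on by cAMP; higher luminescence signal means agonism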
Glucagon-like peptide 1 receptor (Homo sapiens), sequence (P43220 whole entry, looked up): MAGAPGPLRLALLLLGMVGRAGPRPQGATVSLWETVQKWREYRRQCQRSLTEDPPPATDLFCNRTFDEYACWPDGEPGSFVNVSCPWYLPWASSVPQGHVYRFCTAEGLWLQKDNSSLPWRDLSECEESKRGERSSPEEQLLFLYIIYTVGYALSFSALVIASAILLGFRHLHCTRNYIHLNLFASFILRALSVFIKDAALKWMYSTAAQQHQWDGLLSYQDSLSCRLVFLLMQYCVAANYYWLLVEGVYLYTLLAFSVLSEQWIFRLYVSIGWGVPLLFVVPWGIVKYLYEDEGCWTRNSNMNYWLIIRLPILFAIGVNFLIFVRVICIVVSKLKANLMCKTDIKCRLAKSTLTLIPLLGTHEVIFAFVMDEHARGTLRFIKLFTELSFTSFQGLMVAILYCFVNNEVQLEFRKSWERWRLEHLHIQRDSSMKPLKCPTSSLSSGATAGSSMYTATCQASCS
Outline: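 Agonism scored as increased luciferase luminescence driven by cAMP in HEK293 clones carrying GLP-1R. Cells settled 12 hours, received compound for 4-6 hr at 37 deg C, 5% CO2, and were read after 12 min detection reagent at RT.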

[4] = qHTS of Nrf2 Activators: LOPAC Validation (AID 624149)
Outline: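 AREc32_Fluc cells, 1000/well, OPTI-MEM + 5% FBS, o/n 37 deg C 5% CO2; compound pin-transfer, 24 hr 37 deg C; Steady-Glo 30 min RT, luminescence read.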

[5] = HTS Assay for Allosteric Antagonists of the Human D2 Dopamine Receptor: Hit Validation in HTRF (AID 624455)
Outline: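 HTRF read-out; cells stably expressing D1 receptor; hits scored for inhibition of D1-mediated response. Primary screen: calcium flux, force-coupled inducible Hek293 Trex D2 line, antagonism vs EC80 dopamine.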

Measured: Potency

COc1ccc(-c2cc3ncc(C)n3c(Nc3ncccc3C(N)=O)n2)cc1OC
inactive: all assays above

CC[C@H](NC(=O)c1c(C)c(-c2ccccc2)nc2ccccc12)c1ccccc1
inactive: all assays above

N=C(N)c1ccc(OCCCCCOc2ccc(C(=N)N)cc2)cc1 (tested in a mixture with another compound)
inactive: all assays above

O=S(=O)(c1cccc2c(Cl)cccc12)N1CCCNCC1
inactive: all assays above

Nc1nc2[nH]c(=O)cnc2c(=O)[nH]1
inactive: all assays above

O=c1cc(-c2ccccc2F)[nH]c2cc3c(cc12)OCO3
inactive: all assays above

O=c1cc(-c2ccccc2)[nH]c2nc(Cl)ccc12
inactive: all assays above

CC(=O)SC1CC2=CC(=O)CC[C@]2(C)C2CC[C@@]3(C)C(CC[C@@]34CCC(=O)O4)C12 (some centres not stated)
inactive: all assays above

CN(CC[C@@H](Oc1ccc(C(F)(F)F)cc1)c1ccccc1)CC(=O)O
inactive: all assays above

CCCOC(=O)c1c(-c2ccccc2)nc(CC)c(C(=O)SCC)c1CCC
inactive: all assays above

O=c1[nH]c(=S)[nH]c(-c2ccccc2)c1Cc1c(O)ccc2ccccc12
active: [1] 8.91 µM
inactive: all other assays above

CCCCCC[C@@H]([C@@H](C)O)n1cnc2c(N)ncnc21
inactive: all assays above

CCC1(O)CC2CN(CCc3c([nH]c4ccccc34)[C@@](C(=O)OC)(c3cc4c(cc3OC)N(C)C3[C@]45CCN4CC=C[C@@](CC)([C@@H](OC(C)=O)[C@]3(O)C(=O)OC)[C@H]45)C2)C1 (some centres not stated)
active: [1] 8.91 µM
inactive: all other assays above

C=C1C[C@@]23CC[C@H]4[C@@](C)(CCC[C@@]4(C)C(=O)O)[C@@H]2CC[C@]1(O)C3
inactive: all assays above

CC(/C=C/c1cccc(Oc2ccc(F)cc2)c1)N(O)C(N)=O (configuration not stated)
active: [1] 1.78 µM
inactive: all other assays above

C[C@H]1CC2C3CCC4=CC(=O)C=C[C@]4(C)[C@@]3(Cl)[C@@H](O)C[C@]2(C)[C@@]1(O)C(=O)CO (some centres not stated)
inactive: all assays above

CC(=O)O[C@H]1Cc2ccccc2N(C(N)=O)c2ccccc21
inactive: all assays above

CCCCCCCCCCC(C)(C)C(=O)Nc1c(OC)cc(OC)cc1OC
inactive: all assays above

O=c1onc2n1-c1cc(Br)ccc1OC2
inactive: all assays above

CC(C)[C@@H]1CC[C@@H](C)C[C@@H]1P(=O)(c1ccccc1)c1ccccc1
inactive: all assays above

CC(=O)N[C@@H](Cc1c[nH]c2ccccc12)C(=O)OCc1cc(C(F)(F)F)cc(C(F)(F)F)c1
inactive: all assays above

C[C@]12C=CC(=O)C=C1CC[C@@H]1C2=CC[C@]2(C)[C@@H](C(=O)CN3CCN(c4cc(N5CCCC5)nc(N5CCCC5)n4)CC3)CC[C@@H]12
inactive: all assays above

O=C(N[C@@H](Cc1ccccc1)C(=O)CCl)OCc1ccccc1
inactive: all assays above

CCN(c1nc(N)c(C(=O)N=C(N)N)nc1Cl)C(C)C
inactive: all assays above

N[C@@H](Cc1ccc(F)cc1)C(=O)O
inactive: all assays above

O=C(O)C1=CCCN(CCON=C(c2ccccc2)c2ccccc2)C1
inactive: all assays above

c1ccc(C(NCc2cccnc2)(c2ccccc2)c2ccccc2)cc1
inactive: [2] | [3] | [4]

NCCNS(=O)(=O)c1cccc2c(Cl)cccc12
inactive: all assays above

CCCCCCN(CCCCCC)C(=O)Cc1c(-c2ccc(F)cc2)[nH]c2ccccc12
not listed: [1]
inactive: all other assays above
